{"source": "PubChem BioAssay (NCATS)", "note": "Records with an inconclusive call do not appear. Where a call stands in place of a potency, no number is given. Calls of active or inactive are those of the source. Calls follow the shape of the dose curve; as a rule, active = well fitted curve in the direction sought with a large enough effect; inconclusive = small, poorly fitted or top-dose-only effect, or another doubt; inactive = no such curve, though single readings can be large or run the other way. Bridge positions count the residues as written; N and C are the ends. Square brackets hold non-standard residues; d marks the D form. Side chains are listed from the residue outwards. Peptide text beside a SMILES is read from it. * marks the point of attachment. Phg(4-OMe) = COc1ccc([C@H](N)C(=O)O)cc1; d(aIle) = CC[C@H](C)[C@@H](N)C(=O)O; d(aThr) = C[C@@H](O)[C@@H](N)C(=O)O; NMeF = CN[C@@H](Cc1ccccc1)C(=O)O; Isobutyryl = CC(C)C(=O)*"}
{"experiment": "HPAF-II 12hr Apoptosis Induction qHTS against the NCATS CANVASS Library (AID 1347358)", "conditions": "HPAF-II caspase-3/7 Caspase-Glo luminescence; series mostly up to 46.1 µM", "text": "Natural products and their derivatives continue to be wellsprings of nascent therapeutic potential. However, many laboratories have limited resources for biological evaluation, leaving their previously isolated or synthesized compounds largely or completely untested. To address this issue, the Canvass library of natural products was assembled (https://tripod.nih.gov/canvass), in collaboration with academic and industry researchers, for quantitative high-throughput screening (qHTS) across a diverse set of cell-based and biochemical assays. The pure (>85% purity by liquid chromatography/mass spectrometry [LC/MS]) Canvass library of 346 natural products were submitted by 45 academic laboratories and companies around the world. We collected pure natural products to circumvent deconvolution and structure elucidation due to time and resource limitations. The library was formatted into 1536-well plates and evaluated in 50 qHTS (in an 11-pnt concentration series) bioassays with broad scope of disease-relevant mechanisms. The resulting data set from 50 different assays was then systematically analyzed to identify overall trends and specific natural products with interesting biological activities. Reported herein are the results of each individual qHTS and their corresponding assay protocol. The Caspase-Glo (R) (Promega) is a homogeneous, luminescent assay that measures caspase activity. The detection substrate contains tetrapeptide sequence DEVD in an \"add-mix-measure\" format. The reagent generates a luminescent signal produced by a thermostable luciferase. The luminescence is proportional to the amount of caspase activity in the assay reaction. National Center for Advancing Translational Sciences (NCATS), Rockville, MD National Institute of Health (NIH), Bethesda, Maryland\nCancer Cell Apoptosis Assay 1. In a 1536 well, white solid bottom tissue culture plates (Corning 7494), HPAF-II cancer cells in DMEM + 10% FBS + 1% P/S media were dispensed in each well at a final concentration of 500 cells / well (5uL volume) using the Multidrop Combi (Thermo Fisher Scientific) dispenser. 2. Compounds were pin transferred (~23nL volume) via Wako Pin-tool (Wako Automation, Richmond VA) equipped with a 1536 pin head. The assay plates were treated with compounds in a concentration series with a final concentration range of 0.17nM to 103uM. 3. Doxorubicin was used as a control in a 16pnt titration (1mM; 1:2 dilution; 16-points; n = 2; column 3, rows 1 - 32) and was pin transferred via Wako Pin-tool equipped with a 1536 pin head. The final concentration range of doxorubicin is 0.1nM - 4uM. 4. The assay plates were incubated for 12 hours at 37 degrees C/5% CO2/95% Rh. 5. 3uL Caspase-Glo 3/7 (R) (Promega) detection reagent was then added to the assay plates (columns 2 - 48, rows 1 - 32) and incubated at room temperature, covered from light, for 15 min. 6. Luminescence signal was acquired via the ViewLux plate reader (PerkinElmer) using a clear filter, 20 second exposure and 2x binning settings."}
{"smiles": "CN1C(=O)C(=O)N2C(=C[C@]3(c4c[nH]c5ccccc45)c4ccccc4N[C@H]23)C1=O", "Potency": "inactive"}
{"smiles": "C=C1[C@@]2(C)CC3C4(C)CCC(O)C(C)(C)C4CCC3(C)[C@]1(C(=O)OC)C(=O)C(C)(O)C2=O", "note": "(stereo not given in full)", "Potency": "inactive"}
{"smiles": "CC(=O)N[C@H](C)c1nc(/C=C/C=C/C(=O)CC2CC(=O)CC[C@]2(C)O)cs1", "note": "(stereo not given in full)", "Potency": "inactive"}
{"smiles": "CC(C)[C@@H]1CC(=O)c2coc3c2[C@H]1C[C@@H](C)C3=O", "Potency": "inactive"}
{"smiles": "O=C1CC(c2ccc(O)cc2)Oc2cc(O)ccc21", "note": "(stereo not given)", "Potency": "inactive"}
{"smiles": "C/C1=C/[C@@H](C)[C@H](O)[C@@H](O)/C=C/CC/C=C/C(=O)O[C@@H]1[C@H](C)C(=O)CCCC1CC(=O)NC(=O)C1", "Potency": "inactive"}
{"smiles": "O=C1OC(CCO)c2cccc(O)c21", "note": "(stereo not given)", "Potency": "inactive"}
{"smiles": "COc1ccc([C@@H]2c3cc4c(cc3C[C@H](C)C2C)OCO4)cc1OC", "note": "(stereo not given in full)", "Potency": "inactive"}
{"smiles": "[C-]#[N+][C@@]12C(=O)[C@@H]3[C@@H](O[C@@]4(C(=O)N(C)c5cccc1c54)C3(C)C)C(=O)[C@@]2(C)C=C", "Potency": "inactive"}
{"smiles": "COC(=O)[C@@]1(C)CCC[C@]2(C)c3cc(OC)ccc3CC[C@@H]12", "Potency": "inactive"}
{"smiles": "C[C@@]12C[C@@H](C[C@@H]3C(=O)O[C@@H](c4ccoc4)[C@H](OC(=O)c4ccccc4)[C@@H]31)OC2=O", "Potency": "inactive"}
{"smiles": "C=C1CC[C@@H](Br)C(C)(C)[C@]12CC=C(C)C(=O)C2", "Potency": "inactive"}
{"smiles": "C[C@]12CCC[C@](C)(C(=O)O)[C@@H]1CC[C@@]1(C)c3cocc3CC[C@H]21", "Potency": "inactive"}
{"smiles": "Cc1occ2c1C(=O)c1c(cc(O)c(O)c1O)C2=O", "Potency": "inactive"}
{"smiles": "CC(C)C[C@@H]1c2c(O)c(C=O)c(O)c(C=O)c2O[C@]2(C)C=C[C@@H](C(C)C)C[C@H]12", "Potency": "inactive"}
{"smiles": "COc1cc([C@@H]2c3cc4c(cc3C[C@@]3(O[C@@H]5O[C@H](CO)[C@@H](O)[C@H](O)[C@H]5O)COC(=O)[C@H]23)OCO4)cc(OC)c1OC", "Potency": "inactive"}
{"smiles": "CC[C@@H](c1cc(OC)c(OC)cc1OC)[C@H](C)[C@@H](/C(C)=C/c1cc(OC)c(OC)cc1OC)c1cc(OC)c(OC)cc1OC", "Potency": "inactive"}
{"smiles": "C[C@H]1C=C[C@H]2CCCC[C@@H]2[C@H]1C(=O)[C@H]1CC2=C(C(=O)O)CCN2C1=O", "Potency": "inactive"}
{"smiles": "C/C1=C/[C@@H](C)[C@H](O)C/C=C/CC/C=C/C(=O)O[C@@H]1[C@H](C)C(=O)CCCC1CC(=O)NC(=O)C1", "Potency": "inactive"}
{"smiles": "CCC(C)=C1OC(=O)[C@H](C)[C@H](O)[C@H](Cc2cccnc2)NC(=O)C(NC(=O)c2ncccc2O)C(C)OC1=O", "note": "(stereo not given in full)", "Potency": "inactive"}
{"smiles": "COc1ccc([C@@H]2c3cc4c(cc3C(=O)C(C)C2C)OCO4)cc1OC", "note": "(stereo not given in full)", "Potency": "inactive"}
{"smiles": "C/C1=C/[C@@H](C)[C@H](O)[C@@H](O)/C=C/CC/C=C/C(=O)O[C@@H]1[C@H](C)C(=O)/C=C/CC1CC(=O)NC(=O)C1", "Potency": "inactive"}
{"smiles": "CC[C@H](C)[C@H]1NC(=O)[C@@H](NC(=O)C(C)C)[C@@H](C)OC(=O)[C@H](COC(=O)CNC(C)=O)NC(=O)[C@@H]([C@@H](C)O)NC(=O)[C@H](Cc2ccccc2)N(C)C(=O)[C@H](c2ccc(OC)cc2)NC1=O", "note": "(Isobutyryl-T[d(aIle)][Phg(4-OMe)][NMeF][d(aThr)]S([Gly-Ac]); ester 1-C)", "Potency": "inactive"}
{"smiles": "C/C=C(/C)c1cc(O)c(C)c2c1Oc1cc(O)cc(C)c1C(=O)O2", "Potency": "inactive"}
{"smiles": "COC(=O)[C@]1([C@H]2CCC(=O)O2)CC(=O)c2c(O)cc(C)cc2O1", "Potency": "inactive"}
{"smiles": "CC1=C[C@H]2[C@H]3C(=O)C(c4ccc(O)cc4)=C[C@@]3(c3ccc(O)cc3)[C@@H]1C(=O)[C@]2(C)O", "Potency": "inactive"}
{"smiles": "CCCc1c2c([nH]c(=O)c1C)C(=O)c1[nH]c(=O)c(C)c(CCC)c1C2=O", "Potency": "inactive"}
{"smiles": "C=C1C(=O)O[C@H]2[C@H]1CCC(C)=C1CC[C@@](C)(O)[C@@H]12", "Potency": "inactive"}
{"smiles": "CC(=O)Oc1cc2c(c(OC(C)=O)c1C1CCc3cc(Cl)c(Cl)n31)C(=O)n1c-2cc(Cl)c1Cl", "note": "(stereo not given)", "Potency": "inactive"}
{"smiles": "C=C[C@]1(C)CC[C@@H]([C@H](C)C(=O)CC=C(C)C)O1", "Potency": "inactive"}
{"smiles": "CC1(C)CC[C@]2(CO)CC[C@]3(C)C(=CCC4[C@@]5(C)CC[C@H](O)C(C)(C)C5CC[C@]43C)C2C1", "note": "(stereo not given in full)", "Potency": "inactive"}
{"smiles": "O=C1CC(c2ccc(O)cc2)Oc2cc(O)cc(O)c21", "note": "(stereo not given)", "Potency": "inactive"}
{"smiles": "C[C@@]12CCC[C@@](C)(C(=O)O)[C@H]1C[C@@H](O)[C@@]13C[C@@H](CC[C@@H]21)[C@](C)(O)C3", "Potency": "inactive"}
{"smiles": "C=C1C[C@H]2O[C@@H]3[C@@H]4[C@H](CC[C@@](C)(O)[C@@H]42)[C@H](C)COC3(C)[C@@H](OC(=O)CCCCCCC)C[C@H]1O", "note": "(stereo not given in full)", "Potency": "inactive"}
{"smiles": "COC(=O)c1cccc2oc(-c3cccc4oc(-c5c(C)cccc5O)nc34)nc12", "Potency": "inactive"}
{"smiles": "COc1ccc([C@@H]2c3cc4c(cc3C(=O)[C@H](C)C2C)OCO4)cc1OC", "note": "(stereo not given in full)", "Potency": "inactive"}
{"smiles": "C[C@H](c1cnc(N)[nH]1)c1ccc(O)c2[nH]cc(-c3cnc(-c4c[nH]c5ccccc45)c(=O)[nH]3)c12", "Potency": "inactive"}
{"smiles": "C/C(=C\\[C@H](C)C(=O)/C=C/CC1CC(=O)NC(=O)C1)[C@@H]1OC(=O)CCCC/C=C/[C@H](O)[C@@H](O)[C@@H]1C", "Potency": "inactive"}
{"smiles": "COC(=O)C1=C[C@]23C[C@@H](C)CC[C@@H]2[C@@]2(C)CC[C@@H](C(C)C)[C@@](O)(O3)[C@@H]12", "Potency": "inactive"}
{"smiles": "CO[C@@H]1[C@H](O)[C@@H](C)O[C@@H](OC[C@@H]2C(C)OC(=O)/C=C/[C@H](C)C(O[C@@H]3O[C@H](C)CC4(OC(=O)O[C@@H]4C)C3O)[C@@H](C)CC(C)C(=O)/C=C/[C@H]3OC23)[C@@H]1OC", "note": "(stereo not given in full)", "Potency": "inactive"}
